{"source": "ChEMBL document CHEMBL4513216", "about": "“Probing the Open Global Health Chemical Diversity Library for Multistage-Active Starting Points for Next-Generation Antimalarials” (ACS Infect Dis, 2020)", "note": "Hit rate of the full screen: of about 69,000 compounds, about 8,600 (12%) showed an effect of 50% or more. The list comes from a sample in which strong results are over-represented; it also holds similar structures and randomly drawn compounds."}
{"test_system": "Plasmodium berghei", "assay": "Screen against P. berghei liver stage (PbLuc), transformed with Luciferase, at 10uM", "assay_type": "functional, HepG2", "settings": "tested at 10 uM", "units": {"INHIBITION": "%"}}
{"smiles": "Cc1cccc(C2(C(=O)NCC3CCN(CC(F)(F)F)C3)CCC2)c1", "note": "(stereo not given)", "INHIBITION": 5.03}
{"smiles": "CNC(=O)c1cnc(C=Cc2cc(OC)c3c(c2)OCCO3)s1", "INHIBITION": 41.4}
{"smiles": "CN1CCN(S(=O)(=O)c2ccc(Sc3nccn3C)nc2)CC1", "INHIBITION": 46.1}
{"smiles": "c1cnn(-c2ccc(CN3CCCC(Cn4cncn4)C3)cc2)c1", "note": "(stereo not given)", "INHIBITION": 13.3}
{"smiles": "CN1CCCN(c2cnn(Cc3ccc(C(C)(C)C)cc3)c(=O)c2)CC1", "INHIBITION": 15.7}
{"smiles": "CN(C)c1ccc(CCCNC(=O)NCC(O)c2cccs2)cc1", "note": "(stereo not given)", "INHIBITION": 60.4}
{"smiles": "O=C1CC2(CCN(C(=O)c3ccccn3)CC2)Oc2c(Br)cc(Br)cc21", "INHIBITION": 34.2}
{"smiles": "Cc1cc(C)c2[nH]c(C(=O)NCCN3CCOC3=O)c(C)c2c1", "INHIBITION": 24}
{"smiles": "CCCC(=O)N(C)Cc1nc(N2CCCC2)ncc1-c1ccncc1", "INHIBITION": 14.855}
{"smiles": "Cc1ccc(C(=O)O)c(N2CC(C)(C)[C@@](C)(O)C2)n1", "INHIBITION": 16.2}
{"smiles": "COCCC(=O)N1CCCC(c2nc(O)cc(-c3ccncc3)n2)C1", "note": "(stereo not given)", "INHIBITION": 28}
{"smiles": "COc1cc(C(=O)NCCS(=O)(=O)N(C)C)c2ccccc2n1", "INHIBITION": 52.9}
{"smiles": "N#Cc1ccc(CN2CCCC2Cn2cccn2)cc1", "note": "(stereo not given)", "INHIBITION": 9.14}
{"smiles": "O=C(Cc1ccccc1C(F)(F)F)N1CCC2(CC1)OCCCC2O", "note": "(stereo not given)", "INHIBITION": 13.2}
{"smiles": "CCOC(C)C(=O)NCCNS(C)(=O)=O", "note": "(stereo not given)", "INHIBITION": 19.3}
{"smiles": "CO[C@H]1CN(C(=O)OC(C)(C)C)CC1NCc1cccn1C", "note": "(stereo not given in full)", "INHIBITION": 54.5}
{"smiles": "CSc1ccc(C(=O)N2CC(=O)N(CC(C)(C)C)CC(O)C2)cc1", "note": "(stereo not given)", "INHIBITION": 37.4}
{"smiles": "CC(C)NC(=O)N1CCC2(CC1)CN(C(=O)NC(C)C)CCO2", "INHIBITION": 11.8}
{"smiles": "CCN1C[C@H]2N(c3ncccn3)CCC[C@@]2(C(=O)NCC2CC2)C1", "INHIBITION": 19.5}
{"smiles": "COc1c(CNC2CCC(O)CC2)c(C(C)C)nn1C", "note": "(stereo not given)", "INHIBITION": -18.8}
{"smiles": "c1ccc(-c2nc3c(c(NCCn4cccc4)n2)CCNCC3)nc1", "INHIBITION": 66.5}
{"smiles": "O=C(CC1CCC2(CC1)CCN(Cc1ccncc1)CC2)N1CCCC1", "INHIBITION": -15.2}
{"smiles": "Cc1ccc(CN2CCc3nnc(CN4CCCC4=O)n3CC2)o1", "INHIBITION": 3.81}
{"smiles": "Cc1nccc(C2CCCCN2Cc2ccccc2)n1", "note": "(stereo not given)", "INHIBITION": 20.8}
{"smiles": "O=C(C1CC1)N1CCC2(COCc3cnc(N4CCOCC4)nc32)C1", "note": "(stereo not given)", "INHIBITION": 60.1}
{"smiles": "CSc1ccccc1C(C(=O)O)N1CCN(Cc2ccccn2)CC1", "note": "(stereo not given)", "INHIBITION": 33.5}
{"smiles": "c1cncc(-c2nccc(CN3CCCC3)n2)c1", "INHIBITION": 51.2}
{"smiles": "CS(=O)(=O)N[C@@H]1CN(Cc2ccc3ccccc3c2)C[C@H]1O", "INHIBITION": -6.88}
{"smiles": "CN1CCCN(C[C@@H]2CN(c3nc(C(N)=O)cs3)C[C@@H]2CO)CC1", "INHIBITION": 20.3}
{"smiles": "N#Cc1ccc(N2CC3(CCN(c4nccs4)C3)C2)nc1", "INHIBITION": 37.9}
{"smiles": "c1ccc(CN2CCc3ncnc(C4CC4)c3CC2)cc1", "INHIBITION": 0.164}
{"smiles": "CCN1C(=O)CCCC12CCCN(C(=O)c1ccncc1F)C2", "note": "(stereo not given)", "INHIBITION": 51.4}
{"smiles": "Cc1ccc(C(=O)NCc2ccccc2S(=O)(=O)N(C)CCO)cc1F", "INHIBITION": -27.8}
{"smiles": "O=C(C1=CCCC1)N1C[C@@H]2COC[C@]2(COc2ncccc2F)C1", "INHIBITION": 16.8}
{"smiles": "Cc1ccc(C#N)c(N2CCC(c3nccn3Cc3cscn3)CC2)n1", "INHIBITION": 23.9}
{"smiles": "Cc1ccc(CN2CCc3ncc(CNC(=O)C4CCC4)n3CC2)o1", "INHIBITION": 45.1}
{"smiles": "Cc1ccc(N2CC[C@H]3O[C@@H](C(=O)N4CCCCO4)CC[C@H]32)nn1", "INHIBITION": 3.69}
{"smiles": "Cc1nc(-c2ccccc2)nc2c1CCN(Cc1nccn1C)CC2", "INHIBITION": 75.6}
{"smiles": "O=C(CN1CCCC(c2ccn[nH]2)C1)N1CCCc2ccccc21", "note": "(stereo not given)", "INHIBITION": 21.8}
{"smiles": "Cc1cc(C(=O)NCCN2CCN(S(C)(=O)=O)CC2)no1", "INHIBITION": 10.3}
{"smiles": "O=C(O)[C@H]1C[C@@H](C(=O)NCc2ccncc2)CN(Cc2ccccc2)C1", "INHIBITION": 17.2}
{"smiles": "O=C(c1ccc(-c2cccc3c2CCNC3)o1)N1CCCC1", "INHIBITION": 9.56}
{"smiles": "O=C(NCc1nccs1)N1CCOC(c2ccccc2Cl)C1", "note": "(stereo not given)", "INHIBITION": 19.9}
{"smiles": "COc1cc(C(C)NCc2cscn2)ccc1SC(F)F", "note": "(stereo not given)", "INHIBITION": 27}
{"smiles": "CC1CN(C)CCN1CC(=O)NCCOc1cccc(F)c1", "note": "(stereo not given)", "INHIBITION": 22.007}
{"smiles": "CN(C)c1ncccc1CNC(=O)NCc1ccc(Cl)s1", "INHIBITION": -10.1}
{"smiles": "Cc1csc(N2CCCN(C(=O)C3(C#N)CCCC3)CC2)n1", "INHIBITION": -33.32}
{"smiles": "CN(C)Cc1cnc2n1CCN(C(=O)Cc1cccc(F)c1)CC2", "INHIBITION": 37.9}
{"smiles": "CNS(=O)(=O)c1cc(C(=O)NC2COc3ccccc32)cc(C)c1C", "note": "(stereo not given)", "INHIBITION": 18.4}
{"smiles": "CS(=O)(=O)N1CCCC(Cc2cncc(-c3ccccc3C(=O)O)n2)C1", "note": "(stereo not given)", "INHIBITION": -1.85}
{"smiles": "O=C(Cc1ccncc1)N1CCC2(CC1)CC(c1ccccc1)CO2", "note": "(stereo not given)", "INHIBITION": 95.5}
{"smiles": "COc1ccccc1CCNC(=O)CC1(Cn2cnnn2)CCCCC1", "INHIBITION": 48.2}
{"smiles": "O=C1CCN(C(=O)CCc2ccc(Cl)cc2Cl)CCN1", "INHIBITION": 4.97}
{"smiles": "CC(C)=CCC1(C(=O)O)CCCN(c2cc(N)ncn2)C1", "note": "(stereo not given)", "INHIBITION": 46.4}
{"smiles": "CCCS(=O)(=O)N1CCC2(CC1)CN(c1ccccn1)CCO2", "INHIBITION": 0}
